# Assay results as given in the supplement of paper PMC9877034.
# Counter-ions that a name gives are not always drawn. Whole data set: some 1,000 compounds, median “cFRET/donor change relative to DMSO, normalised to beta-lapachone positive control (supercomplex I-IV assembly)” near 0.18, cut for the lowest 2% near -1. What follows is part of a selection rich in the lowest values, with near analogues and random picks from the rest.
# Tested on: C2C12 (NDUFB8-AcGFP / COX8A-DsRed-Monomer FRET reporter)
# Assay: cFRET/donor change relative to DMSO, normalised to beta-lapachone positive control (supercomplex I-IV assembly) (fraction of beta-lapachone effect); higher = more respiratory supercomplex assembly
# Conditions: 40 µM; 24 h
# Description: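 Cells were treated with 40 uM compound for 24 h and imaged on an IN Cell Analyzer 6000. Corrected FRET was divided by donor signal (cFRET/donor) and measured in two replicate experiments. The score is (mean cFRET/donor of compound - mean DMSO) / (mean beta-lapachone 40 uM - mean DMSO). Compounds flagged for prominent cell death, abnormal morphology or decreased cell number were excluded.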
row,Compound,cFRET/donor change
1,NC1CONC1=O (racemic) [DL-Cycloserine],0.397
2,CC(=O)/C=C1/C(=O)N(C)c2ccccc21 [Supercinnamaldehyde],0.0218
3,CCCCCc1ccc(/C=C/C(=O)Nc2cc(Cl)ccc2C(=O)O)cc1,0.0865
4,CC(C)(C)c1cc(/C=C(\C#N)C(N)=S)cc(C(C)(C)C)c1O [Tyrphostin AG 879],-2.01
5,CN(c1ccccc1CNc1nc(Nc2ccc3c(c2)CC(=O)N3)ncc1C(F)(F)F)S(C)(=O)=O,0.036
6,CC[C@@]1(O)C(=O)OCc2c1cc1n(c2=O)Cc2cc3c(CN(C)C)c(O)ccc3nc2-1 [Topotecan hydrochloride hydrate],-3.92
7,CN(C)CCC(c1ccc(Br)cc1)c1ccccn1 (racemic) [(±)-Brompheniramine maleate],0.0175
8,O=C1NCCc2[nH]c(-c3ccncc3)cc21,-0.0657
9,c1ccc2c(c1)CC(N1CCN(c3cccc4c3OCCO4)CC1)C2,0.201
10,CC1=C(C)C(=O)C(CCCCC#CCCCC#CCO)=C(C)C1=O,0.121
11,O=C(O)CCc1ccc(NCc2cccc(Oc3ccccc3)c2)cc1,-0.4
12,"Cn1c(=O)c2[nH]c(C3CCCC3)nc2n(C)c1=O [8-Cyclopentyl-1,3-dimethylxanthine]",0.158
13,"COC1=C(OC)C(=O)c2ccccc2C1=O [2,3-Dimethoxy-1,4-naphthoquinone]",0.433
14,COc1cc(NS(C)(=O)=O)ccc1Nc1c2ccccc2nc2ccccc12 [Amsacrine hydrochloride],0.257
15,O=C(CCSCc1ccco1)NNC(=O)N1Cc2ccccc2Oc2ccc(Cl)cc21,0.36
16,CC(C)(C)NC(=O)[C@@H]1CN(Cc2cccnc2)CCN1C[C@@H](O)C[C@@H](Cc1ccccc1)C(=O)N[C@H]1c2ccccc2C[C@H]1O [Indinavir sulfate salt hydrate],0.0944
17,CCOC(=O)c1ccc(C#Cc2ccc3c(c2)C(C)(C)CCS3)nc1 [Tazarotene],0.454
18,O=C1CCC(c2ccc(-n3ccnc3)cc2)=NN1 [Imazodan],0.0699
19,O=C(c1ccc(OCCCc2c[nH]cn2)cc1)C1CC1 [Ciproxifan hydrochloride],0.224
20,COc1ccccc1CNC1CCCNC1c1ccccc1 (centres undefined),0.266

row,Compound,cFRET/donor change
1,CN(CCOc1ccc(NS(C)(=O)=O)cc1)CCc1ccc(NS(C)(=O)=O)cc1 [Dofetilide],0.532
2,c1cnc2cc3c(cc2n1)[C@@H]1CNC[C@H]3C1 [Varenicline tartrate],0.22
3,CCN(c1nc(N)c(C(=O)NC(=N)N)nc1Cl)C(C)C [5-(N-Ethyl-N-isopropyl)amiloride],-1.88
4,CS(=O)(=O)c1ccc(-n2nc(C(F)(F)F)cc2-c2ccc(F)cc2)cc1,0.187
5,NC(C(=O)O)C(O)C(=O)O (racemic) [DL-threo-beta-hydroxyaspartic acid],-0.112
6,CCCCCCCCCCCCCCCCCCN(CCCCCCCCCCCCCCCCCC)CCCN(CCO)CCO [Avridine],0.401
7,COc1ccc2[nH]c([S@@+]([O-])Cc3ncc(C)c(OC)c3C)nc2c1 [Esomeprazole magnesium dihydrate],0.951
8,"CCN1CCCC1CNC(=O)c1cc(S(N)(=O)=O)ccc1OC (single isomer, unassigned; (-)) [(-)-Sulpiride]",0.312
9,Cn1c(=O)c2[nH]c(-c3ccc(S(=O)(=O)O)cc3)nc2n(C)c1=O [8-(p-Sulfophenyl)theophylline],0.086
10,NCCCCN [Putrescine dihydrochloride],0.0353
11,NC(=O)C1=CN(C2OC(COP(=O)(O)OP(=O)(O)OC[C@H]3O[C@@H](n4cnc5c(N)ncnc54)C(OP(=O)(O)O)[C@H]3O)C(O)C2O)C=CC1 (some centres undefined) [NADPH tetrasodium],-0.198
12,CCCCC#Cc1nc(NC)c2ncn([C@@H]3O[C@H](CO)[C@@H](O)[C@H]3O)c2n1,0.242
13,CC1CCN=C(N)S1 (racemic) [(±)-AMT hydrochloride],0.00413
14,CS(=O)(=O)c1cccc(CNc2nc(Nc3ccc4c(c3)CCC(=O)N4)ncc2C(F)(F)F)c1,2
15,Cc1cc(C)c(/C=C2\C(=O)Nc3ccccc32)[nH]1,-2.59
16,CN1[C@@H]2CC[C@H]1C[C@@H](OC(=O)C(O)c1ccccc1)C2 (mixture of isomers) [DL-Homatropine hydrobromide],0.0655
17,CCN(CC)CCCC(C)Nc1c2ccc(Cl)cc2nc2ccc(OC)cc12 (centres undefined) [Quinacrine dihydrochloride],-4.52
18,CCOC(=O)[C@H](CCc1ccccc1)N[C@@H](C)C(=O)N1[C@H](C(=O)O)C[C@H]2CCCC[C@@H]21 [Trandolapril],-0.23
19,Cc1cccc(C)c1NC(=O)C(C)N (centres undefined) [Tocainide hydrochloride],0.415
